Assay outcomes (PubChem)
TCR act: activates T cell receptor signaling; primary human leukocytes, anti-CD3, IL-2 HTRF, 48 h; 330,000 tested, under 10 active; Potency, µM (highest dose often 9.22 µM), inactives show at the top dose activation of IL-2 secretion, actives largely listed as activators; note: % of control where 0% means no effect
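Activity was scored as IL-2 release from primary human leukocytes given only a TCR signal (a-CD3 beads) plus compound for 48 hr. Detection used a two-antibody HTRF format read at 665nm.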
S-ASM inh: blocks human secretory acid sphingomyelinase; P17405; placental ASM, HMU-PC fluorogenic substrate, 60 min; Potency, µM (top dose mostly 57.5 µM), for inactives: top-dose activity change, negative = inhibition, most hits filed as inhibitors; 340,000 tested, 0.006% active; AID 504937; note: potency is the fitted concentration of half-maximal effect
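qHTS format. ASM enzyme prepared from human placenta hydrolyses the fluorogenic substrate HMU-PC0 (9 uM final) over 60 min at 37 °C after a 10 min compound preincubation.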
CCT chaperon mod: changes cytosolic chaperonin activity | purified chaperonin ATPase assay, HTRF ADP detection, 30 min | activity change, % (test concentration not listed), hits read low | 360,000 tested, 0.3% active | AID 651819; in the data active = activity change below about -30%; note: % is set by controls: 0 for no effect and ±100 for the full control effect
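TRiC (40 or 20 nM final, by batch activity) in 30 mM Tris pH 7.4, 100 mM KCl, 5 mM MgCl2, 1 mM DTT was treated with compound at 76 uM single dose, then 10 uM ATP, 30 min at 37 °C. ADP was read by HTRF Transcreener.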
Tb PFK inh: inhibitors of T. brucei phosphofructokinase; 330,000 tested, 0.17% active; AID 485367; Potency, µM (top dose mostly 57.5 µM), for the others: top-dose activity, negative = inhibition, usual class: inhibitors; O15648; T. brucei PFK, ADP-Glo luminescence;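 note: potency is the fitted concentration of half-maximal effect; 0% = uninhibited 1x PFK enzyme wells and -100% = no-enzyme wells; nearly all actives have a fitted effect of over 60% in size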
Target sequence (O15648 whole entry, looked up): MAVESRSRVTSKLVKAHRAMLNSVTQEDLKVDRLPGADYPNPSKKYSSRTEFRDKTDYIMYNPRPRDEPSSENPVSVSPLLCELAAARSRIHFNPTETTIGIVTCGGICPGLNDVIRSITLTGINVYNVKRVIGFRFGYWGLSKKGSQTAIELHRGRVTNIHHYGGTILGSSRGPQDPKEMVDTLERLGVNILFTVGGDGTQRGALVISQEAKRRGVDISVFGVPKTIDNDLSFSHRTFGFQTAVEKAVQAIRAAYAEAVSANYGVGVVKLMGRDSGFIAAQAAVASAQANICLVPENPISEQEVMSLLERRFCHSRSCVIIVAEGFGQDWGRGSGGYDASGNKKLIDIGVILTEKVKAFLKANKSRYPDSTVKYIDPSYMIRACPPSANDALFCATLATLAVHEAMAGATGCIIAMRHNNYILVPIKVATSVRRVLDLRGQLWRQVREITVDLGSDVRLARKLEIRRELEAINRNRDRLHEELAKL
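Luminescent ADP detection (ADP-Glo, two-step: ATP depletion then ADP-to-ATP conversion for luciferase) reported PFK activity after 45 min room-temperature reaction of 1.25 nM enzyme with 0.5 mM F6P and 0.1 mM ATP at pH 8.0.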
BCR signal inh: inhibitors of chronic active B-cell receptor signaling | ABC-DLBCL IkBa-CBG/CBR reporter, luminescence ratio, 4 h | Potency, µM (titrated, usually from 46.1 µM), for the others: at the highest dose activity change, negative = inhibition, usual class: inhibitors | 340,000 tested, 0.05% active | AID 493014; active = well fitted inhibition curve with a large enough effect in the signal ratio, with a control signal flat, not every such curve was filed as active; inconclusive = small, poorly fitted or top-dose-only effect, or effect the other way, or a change in a side signal; the % refers to the signal ratio;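 note: potency is the fitted concentration of half-maximal effect; plate controls were basal doxycycline-induced cells for no effect and cells given 10 µM MG132 for full effect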
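TMD8 ABC-DLBCL cells carrying doxycycline-inducible green luciferase fused to IkappaBalpha plus unfused red luciferase were exposed to compounds (up to 46 uM) for 4 hrs at 37C. Activity came from the overlap-corrected green/red luminescence ratio.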
Numbers without * were called inactive; [ ] = remark or other dose. A selection: hits, their analogues and other compounds. The true share with any hit is near 0.49%. Unless noted, calls come from the whole dose curve; as a rule, active = well fitted curve in the direction sought with a large enough effect; inconclusive = small, poorly fitted or top-dose-only effect, or another doubt; inactive = no such curve, though single readings can be large; an effect the other way counts as inactive or inconclusive.

How did O=C1CCCc2cc(S(=O)(=O)NCC3CCC(C(=O)NCc4ccccc4Cl)CC3)ccc2N1 (stereo unspecified) do in these assays?
BCR signal inh: -17.0%

What do the screens show for `CCOc1cc2[nH]c(=O)n(Cc3ccc(C(=O)N4CCN(c5cccc(Cl)c5)CC4)cc3)c(=O)c2cc1OCC`?
BCR signal inh: -1.2%

What do the screens show for `CC1Cc2ccccc2N1C(=O)CN1C(=O)CN(C)C(=O)c2ccccc21` (stereo unspecified)?
TCR act: 1.8%; S-ASM inh: 1.5%; CCT chaperon mod: -34.7*; Tb PFK inh: -2.8%; BCR signal inh: 20.3%

What do the screens show for `O=C(OC[C@H]1O[C@@H](OC(=O)c2cc(O)c(O)c(OC(=O)c3cc(O)c(O)c(O)c3)c2)[C@H](OC(=O)c2cc(O)c(O)c(OC(=O)c3cc(O)c(O)c(O)c3)c2)[C@@H](OC(=O)c2cc(O)c(O)c(OC(=O)c3cc(O)c(O)c(O)c3)c2)[C@@H]1OC(=O)c1cc(O)c(O)c(OC(=O)c2cc(O)c(O)c(O)c2)c1)c1cc(O)c(O)c(OC(=O)c2cc(O)c(O)c(O)c2)c1`?
Tb PFK inh: 0.0953µM*; BCR signal inh: inconclusive

Results for CCC(NC(=O)c1ccc2nc(Cc3ccc(OC)cc3)oc2c1)c1ccncc1 (stereo unspecified) ?
TCR act: -4.1%; S-ASM inh: 1.6%; CCT chaperon mod: -84.0*; Tb PFK inh: -0.1%; BCR signal inh: -3.1%

How did O=C(Cn1cc([N+](=O)[O-])cn1)Nc1ccc(Cn2cc(Br)cn2)cc1 do in these assays?
TCR act: 1.6%[46.1 µM]; S-ASM inh: -2.2%; CCT chaperon mod: 1.9; Tb PFK inh: 26.9µM*; BCR signal inh: 7.0%

How did S=C(NCCN1CCOCC1)N/N=C/c1c2ccccc2cc2ccccc12 do in these assays?
TCR act: 0.2%; S-ASM inh: -1.2%; CCT chaperon mod: -3.9; Tb PFK inh: 0.9%; BCR signal inh: -9.8%

Results for O=C(NCC1COCCO1)c1ccc2nc(Cc3cccc(Cl)c3)oc2c1 (stereo unspecified) ?
TCR act: 0.3%; CCT chaperon mod: -0.5; Tb PFK inh: 15.1µM*; BCR signal inh: -2.3%

What do the screens show for `CN(C)c1ccc(Nc2ncnc3c2c(-c2ccccc2)cn3-c2cccc(Cl)c2)cc1`?
BCR signal inh: -8.9%

How did CCOc1ccccc1NC(=O)c1ccc(F)c(S(=O)(=O)N2CCN(c3ccc(F)cc3)CC2)c1 do in these assays?
BCR signal inh: -5.2%

How did CCCc1cnc2c(c1SCc1ccc(C(F)(F)F)cc1)c(=O)n(C)c(=O)n2C do in these assays?
BCR signal inh: -0.3%

What do the screens show for `Cc1cc(SCC(=O)c2ccc3c(c2)OCO3)nc2ccccc12`?
TCR act: -2.0%; S-ASM inh: 0.1%; CCT chaperon mod: -69.4*; Tb PFK inh: 1.8%; BCR signal inh: inconclusive

What do the screens show for `COC(=O)c1ccccc1Nc1ccccc1`?
TCR act: -0.1%; S-ASM inh: 2.4%; CCT chaperon mod: -31.8*; Tb PFK inh: 5.0%; BCR signal inh: 0.1%

Results for Cc1cc(C)cc(N=Cc2ccc([N+](=O)[O-])s2)c1 ?
TCR act: -1.6%[46.1 µM]; S-ASM inh: -0.6%; CCT chaperon mod: 0.7; Tb PFK inh: -10.1%; BCR signal inh: inconclusive

What do the screens show for `COc1ccc([C@@H]2OC2(C(N)=O)C(N)=O)cc1`?
TCR act: -21.6%; S-ASM inh: 2.7%; CCT chaperon mod: -2.4; Tb PFK inh: 1.0%; BCR signal inh: 5.5%

Results for O=C(COC(=O)CCOc1ccccc1)Nc1ccc(Cl)cn1 ?
TCR act: -4.6%; S-ASM inh: 1.1%; CCT chaperon mod: -1.1; Tb PFK inh: 0.6%; BCR signal inh: 4.9%

How did COc1ccc(-n2c(NC(=O)c3ccco3)c(C#N)c3nc4ccccc4nc32)cc1 do in these assays?
TCR act: -12.7%; S-ASM inh: inactive; CCT chaperon mod: -60.5*; Tb PFK inh: 15.7%; BCR signal inh: 13.3%

Results for CCOC(=O)c1ccc(NC(=O)CN2CCN(Cc3ccccc3)CC2)cc1 ?
TCR act: 0.2%; S-ASM inh: 1.1%; CCT chaperon mod: -86.3*; Tb PFK inh: 4.5%; BCR signal inh: -5.4%

What do the screens show for `COc1ccc([C@H]2CN(CCc3ccccc3)C(=O)[C@@H]2CC(=O)Nc2ccccc2)cc1`?
CCT chaperon mod: -42.6*

Results for CCOc1ccc(OCCC(=O)OCC(=O)Nc2ccc(Cl)cn2)cc1 ?
TCR act: -4.6%; S-ASM inh: -2.1%; CCT chaperon mod: -32.7*; Tb PFK inh: -6.1%; BCR signal inh: -8.1%

Results for COc1ccc(CCNC(=O)C2CCN(S(=O)(=O)c3cccc4nsnc34)CC2)cc1OC ?
TCR act: -5.3%; S-ASM inh: -3.1%; CCT chaperon mod: -0.4; Tb PFK inh: 4.0%; BCR signal inh: 8.5%
